Bioassay records (PubChem)
AmpC det inh – Promiscuous and Specific Inhibitors of AmpC Beta-Lactamase (assay with detergent). purified AmpC, nitrocefin hydrolysis with detergent. Potency, µM (doses to about 28.7 µM), for inactives: at the highest dose activity change, negative = inhibition. P00811. 71,000 tested, 0.09% active; active = well fitted curve in the direction sought with a large enough effect; inconclusive = small, poorly fitted or top-dose-only effect; also: % is scaled to controls: 0 for no effect and ±100 for the full control effect
Target sequence (P00811 whole entry, looked up): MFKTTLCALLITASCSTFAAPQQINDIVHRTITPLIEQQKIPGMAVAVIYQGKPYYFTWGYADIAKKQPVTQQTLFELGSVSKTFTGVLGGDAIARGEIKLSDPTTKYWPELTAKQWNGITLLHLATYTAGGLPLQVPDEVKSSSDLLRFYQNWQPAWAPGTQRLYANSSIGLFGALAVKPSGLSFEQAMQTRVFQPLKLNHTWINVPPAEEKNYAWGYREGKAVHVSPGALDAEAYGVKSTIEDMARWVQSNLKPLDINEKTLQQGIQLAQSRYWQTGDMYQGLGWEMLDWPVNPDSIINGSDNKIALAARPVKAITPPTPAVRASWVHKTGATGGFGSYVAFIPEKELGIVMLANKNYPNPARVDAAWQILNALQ
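E. coli AmpC (5.3 nM) in 20 mM phosphate pH 7.0 with 0.01% Triton X-100, preincubated 15 min RT with compound; nitrocefin (2 uL of 800 uM stock) hydrolysis followed by 480 nm absorbance every 20 s over 4 min.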
AmpC inh no det – Promiscuous and Specific Inhibitors of AmpC Beta-Lactamase (assay without detergent). AmpC nitrocefin hydrolysis, absorbance 480 nm, no detergent. Potency, µM (highest dose often 28.7 µM), without a hit: at the top dose activity change, negative = inhibition. 71,000 tested, 1.8% active. AID 585, 2007; also: % of control where 0% means no effect
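AmpC, 20 mM phosphate pH 7.0; 15 min cpd preinc, RT; start with nitrocefin (800 uM stock); A480 kinetic read, 20 s intervals, 4 min. No-enzyme wells = negative control.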
SmPrx2 inh – Schistosoma Mansoni Peroxiredoxins (Prx2); Schistosoma mansoni peroxiredoxin 2 (Prx2); S. mansoni Prx2 activity coupled to TGR/GSH (TGR is thioredoxin glutathione reductase), NADPH fluorescence loss, qHTS; Potency, µM; 65,000 tested, 0.07% active
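qHTS, coupled TGR/Prx2 format; 15 min compound preincubation at RT; reaction started with H2O2 (2.5 mM aliquot); kinetic NADPH fluorescence decrease, ex 365/em 450 nm.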
Anthrax LT inh – qHTS Assay for Anthrax Lethal Toxin Internalization; Cells, anthrax lethal toxin internalization, FRET ratio (460/530); 70,000 tested, 0.67% active; Potency, µM (doses to about 40 µM), without a hit: top-dose activity change, negative = inhibition, hits mostly inhibitors; also: % is scaled to controls: 0 for no effect and ±100 for the full control effect; nearly all actives have a fitted effect of over 50% in size
Active calls of the source: *; ? = inconclusive; · = not tested or not shown; ! = a repeat was not active; [ ] = remark or other dose. Sampled rows, rich in hits. Any-hit rate of the full collection: about 2.6%. Unless noted, calls follow the shape of the full dose curve. Potency is read from the fitted curve at half-maximal effect.

SMILES | AmpC det inh | AmpC inh no det | SmPrx2 inh | Anthrax LT inh
Cc1ncn(-c2ccccc2O)c1C | -3%[5.75 µM] | 1%[5.75 µM] | >57 | -1%[8 µM]
Cn1cc(C(=O)c2ccc(Cl)cc2)cc1-c1nc2ccccc2n1C | 18% | 35% | >57 | 13µM*
Cc1cc(NC(=O)c2cc(-c3ccco3)on2)nn1Cc1ccc(Cl)cc1 | -3% | 16µM* | >57 | -24%
O=C(c1ccc(CS(=O)(=O)c2ccc(Br)cc2)o1)N1CCN(C2CCCCC2)CC1 | 6% | -2% | >57 | -3%
O=c1c(-c2cccs2)nc2cnc(N3CCOCC3)nc2n1Cc1cccs1 | -3% | -3% | >57 | ?
Cc1cc(NC(=O)C2CC(c3ccc(F)cc3)=NO2)no1 (stereo not given) | 11% | 4µM*[single pt active] | >57 | -23%
CC(C)CNC(=O)c1noc2c1CCCC2 | 4% | 4µM*[single pt active] | >57 | -8%
Cc1ncc([N+](=O)[O-])n1CCN=[N+]=[N-] | -5%[5.75 µM] | 4%[5.75 µM] | >57 | 3%[8 µM]
CN1CCN(CCCBr)CC1 | -3%[5.75 µM] | -8%[5.75 µM] | >57 | -8%[8 µM]
N[C@@H]1C=CC=C(C(=O)O)C1 | 1% | 13% | >57 | 7%
COc1ccc2nc(NC(=O)C3CCCN(S(=O)(=O)c4c(C)noc4C)C3)sc2c1 (stereo not given) | 16% | 4µM*[single pt active] | >57 | ?
C=C1C/C(=C\C)C(=O)O[C@@H]2CCN3CC=C(COC(=O)[C@]1(C)O)[C@H]23 | -3% | -5% | >57 | ·
CCc1ccc(C(=O)CSC2=C(C#N)C(c3ccco3)C(C(C)=O)=C(C)N2)cc1 (stereo not given) | 10% | 13µM* | · | ?
O=C(CCN1C(=O)C2C3C=CC(C3)C2C1=O)NCCc1ccccc1 (stereo not given) | -4% | 17% | >57 | -10%
COc1ccc(CNC(=O)c2nnn(Cc3ccc(OC)cc3)c2N)cc1 | 12% | 2.5µM*[single pt active] | >57 | -8%
O=C(Nc1ccc2oc(-c3ccccc3F)nc2c1)c1ccc2c(c1)OCCO2 | -3% | 34% | >57 | 10µM*
COc1ccccc1S(=O)(=O)Cc1ccc(C(=O)NC2CCCCC2)o1 | -1% | 12% | >57 | -9%
CC1CCN(CC(C)OC(=O)c2ccc3c(c2)OCCO3)CC1 (stereo not given) | 27% | 4µM*[single pt active] | >57 | -7%
Oc1ccc(CNc2ccccc2)c2cccnc12 | 20% | 13µM*[single pt active] | 15* | 5%
CCNc1ncc2nc(-c3ccc(Cl)cc3)c(=O)n(-c3ccc(OC)cc3)c2n1 | 0% | 9% | >57 | ?
CCN1CCN(c2ncc(C(=O)Nc3ccccc3C(=O)OC)c3ccccc23)CC1 | -1% | 132% | >57 | 10µM*
CC[C@@H](Nc1ncnc2nc[nH]c12)C(=O)O | -5%[5.75 µM] | -2%[5.75 µM] | >57 | -5%[8 µM]
O=C(CSc1nnc(CNc2ccc(Cl)cc2)o1)Nc1nc2ccccc2s1 | 0% | 4µM*[single pt active] | >57 | -4%
Cc1cc(SCc2sc(-c3ccc(C(F)(F)F)c(F)c3)nc2C)ccc1OCC(=O)O | · | · | · | -26%
O=c1cc(N2CCc3ccccc3C2)[nH]c(=O)n1-c1ccc(Cl)cc1 | -3% | 16µM*[single pt active] | >57 | 5%
SMILES | AmpC det inh | AmpC inh no det | SmPrx2 inh | Anthrax LT inh
Cc1ccc(NC(=O)C2CCCN2S(=O)(=O)c2ccc3c(c2)CCC(=O)N3)cc1Cl (stereo not given) | 12% | 4µM*[single pt active] | >57 | -10%
CC(C)(C)c1c2c(c(C(C)(C)C)c3c1OCN(Cc1ccccc1)C3)OCN(Cc1ccccc1)C2 | -5%[5.75 µM] | -6%[5.75 µM] | >57 | 0%[8 µM]
CC(=O)O[C@@H]1[C@H]([N+]2(C)CCCCC2)C[C@@H]2[C@@H]3CC[C@@H]4C[C@@H](OC(C)=O)[C@H]([N+]5(C)CCCCC5)C[C@@]4(C)[C@H]3CC[C@]21C | -1% | 6% | >57 | 20%
COc1cccc(Cn2c(=O)c(-c3ccc(Cl)cc3)nc3cnc(OC)nc32)c1 | -1% | 19% | >57 | ?
Cc1cc(NC(=O)C2CCCN(S(=O)(=O)c3c(C)noc3C)C2)n[nH]1 (stereo not given) | 11% | 4µM*[single pt active] | >57 | ?
CCN1CCN(CCNC(=O)C2CCN(Cc3nc(-c4ccc(Cl)cc4)oc3C)CC2)CC1 | 12% | 4µM*[single pt active] | >57 | ?
O=C(NCCN1CCN(c2ccccc2F)CC1)C1CCCN(S(=O)(=O)c2cnc[nH]2)C1 (stereo not given) | 10% | 4µM*[single pt active] | >57 | -7%
